Lassa entry inh = inhibitors of Lassa virus binding or cell entry. Lassa virus pseudotype entry inhibition, cell reporter. Potency, µM (doses to about 37.9 µM), without a hit: at the highest dose activity change, negative = inhibition, usual class: inhibitors. hit rate 1.2% among 300,000. AID 540256; calls by dose curve; tested in HEK293 cells; further: potency means the concentration at half of the fitted maximal effect; nearly all actives have a fitted effect of over 50% in size
Marburg entry inh = blocks Marburg virus binding to or entry into cells; Marburg virus pseudotyped entry inhibition, cell reporter; Potency, µM (doses to about 37.8 µM), without a hit: at the top dose activity change, negative = inhibition, hits mostly inhibitors; hit rate 1.8% among 300,000; AID 540276; calls by dose curve; tested in HEK293 cells; further: potency means the concentration at half of the fitted maximal effect
HCV inhibitor = blocks hepatitis C virus | Potency, µM (doses to about 41.8 µM), for inactives: top-dose activity change, negative = inhibition, hits mostly inhibitors | hit rate 3.4% among 340,000 | Huh7.5.1 HCVcc-Cre infection, luciferase reporter, 44 h; active means well fitted inhibition curve with a large enough effect; inconclusive means small, poorly fitted or top-dose-only effect, or another doubt; inactive means no such curve, though single readings can be large or run the other way; further: potency means the concentration at half of the fitted maximal effect
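Reporter virus HCVcc-Cre (~0.5 moi) infects cells exposed to compound; seeding density 1,000 cells/well with 4 h settling beforehand. Luminescence, 15 sec read, taken 44 h post-infection following a 15 min RT substrate incubation.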
HCMV antiviral = inhibitors of human cytomegalovirus; HFF cells, HCMV-luciferase reporter, 72 h; stronger effect = lower value; activity change, negative = inhibition, % at 57.5 µM; hit rate 4.5% among 410,000; AID 1259415; in the data active means activity change below about -60%; inconclusive means no clear call, values can overlap the other calls; inactive means above about -39%
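Inhibition of viral replication was scored as loss of reporter luminescence in HFFs infected with HCMV-luciferase (MOI 1 PFU/cell) for 72 h; compounds tested at 2 doses, normalized to buffer and Salinomycin controls.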
FMDV antiviral = blocks foot and mouth disease virus. FMDV antiviral cell-based qHTS. Potency, µM (series often up to 57.9 µM), inactives show at the highest dose activity change, negative = inhibition, hits mostly inhibitors. hit rate 1.2% among 410,000; calls by dose curve; tested in HEK293T cells; further: read-out not given here; potency means the concentration at half of the fitted maximal effect; nearly all actives have a fitted effect of over 45% in size
* marks the source's active call; other numbers are inactive results; ? = inconclusive; . = no result shown; [ ] = another dose, or the depositor's remark. A selection: hits, their analogues and other compounds. The true share with any hit is near 7.9%. On the % scale 0 is the no-effect control and ±100 the full control effect.

SMILES	Lassa entry inh	Marburg entry inh	HCV inhibitor	HCMV antiviral	FMDV antiviral
COc1ccc(COC(=O)NN=C2C[C@@H](O)[C@@H](O)[C@@H]3[C@H]4C(=O)N(c5ccc(F)cc5F)C(=O)[C@@H]4CC[C@H]23)cc1	2.81µM*	?	.	.	.
Cc1ncc(N=Nc2ccccc2)c(-c2ccccc2)n1	-2.8%	2.4%	10µM*	-3.7	-25.2%
CC[C@@]12C=C(C=Cc3ccccc3)[C@](CC)(C1)[C@H](c1ccccc1)CC2=O	.	4.3%[14.2 µM]	.	.	.
c1ccc(N2CCN(c3ncnc4c3nc3n4CCCCC3)CC2)cc1	?	.	.	-76.1*	10µM*
COCCCn1c(=O)c2sccc2n2c(CCCC(=O)Nc3ccc(F)c(F)c3)nnc12	6.1%[46.1 µM]	-10.6%[46.1 µM]	.	-8.0	-16.8%
CCOc1ccc(S(=O)(=O)N2CCN(CN3C(=O)CC4(CCCC4)C3=O)CC2)cc1	.	.	7.6%	-24.4	-20.3%
O=C(CCC(=O)OCCOc1ccccc1)OCCOc1ccccc1	.	.	.	-97.9*	-8.9%
O=C(Nc1ccc(CN2CCOCC2)cc1)c1ccc(-c2ccc(Cl)cc2Cl)o1	-18.7%	?	?	-64.7*	?
CCC(C)Nc1nc(N)c([N+](=O)[O-])c(N2CCCCCC2)n1 (stereo not given)	?	?	?	-36.4	?
O=[N+]([O-])c1cccc(S(=O)(=O)Nc2nc3ccccc3nc2Nc2cccc(S(=O)(=O)N3CCCCC3)c2)c1	.	.	10µM*	-100.2*	?
C[C@H]1CN([C@@H](C)CO)S(=O)(=O)c2ccc(-c3ccccc3)cc2O[C@H]1CN(C)C(=O)C1CCC1	.	.	.	17.2	10.9%
NS(=O)(=O)c1ccc(N=Cc2c(O)n(-c3ccccc3)c(=O)[nH]c2=O)cc1	9.9%	5.3%[46.1 µM]	14.5%	-14.9	-7.1%
C[C@@H]1CCC(=O)N(CC[C@H](Sc2ccccc2)c2ccccc2)CC1	.	.	4.6%	-10.7	12.8%
CC(NS(=O)(=O)c1ccc(OCC(=O)NCc2ccncc2)cc1)c1ccccc1 (stereo not given)	.	4.47µM*	13.7%	?	26.0%
COc1ccc(N(C)S(=O)(=O)c2cccc(C(=O)Nc3ccc4c(c3)OCCO4)c2)cc1	?	10µM*	10µM*	97.2	-10.5%
CC(=O)N1CCc2c(sc(NC(=O)C3COc4ccccc4O3)c2C(N)=O)C1 (stereo not given)	-4.5%[46.1 µM]	0.5%[46.1 µM]	?	36.7	7.6%
c1ccc(-c2nc3n(c2-c2ccc4c(c2)OCO4)CCC3)nc1	9.96µM*	.	.	.	.
Cc1cccc(C(=O)N2CCc3cc(-c4csc(NC(=O)CN5CCCC5)n4)ccc32)c1	.	?	?	-26.0	?
COc1ccc(C(=O)NNC(=O)CSc2nnnn2-c2cc(OC)cc(OC)c2)cc1	12.2%	14.9%	11.2µM*	8.4	-1.0%
Cc1ccc(C)c(N2CCN(c3ncccc3[N+](=O)[O-])CC2)c1	?	2.51µM*	11.2µM*	-15.9	0.0%
CC1CCN(c2ccc3c(c2)S(=O)(=O)c2cccc(C(=O)NC[C@@H]4CCCO4)c2C3=O)CC1	.	.	?	-94.1*	16.6%
O=C(NCc1ccco1)c1ccc2c(c1)N(Cc1ccccc1)C(=O)c1ccccc1S2	?	.	.	-35.3	-4.3%
COc1ccc(-c2nc(SCC(=O)c3ccc(OC)c(Br)c3)n[nH]2)cc1	9.7%[46.1 µM]	-7.6%[46.1 µM]	.	3.4	-10.4%
OCC[C@@H]1C[C@@H](O)[C@H](O)[C@]2(Cc3ccccc3O2)O1	.	.	12.9%	-21.8	-2.5%
Cc1ccc(-c2ccc(/C=N/NC(N)=S)o2)cc1	?	?	11.2µM*	99.1	33.6%
N#C/C(=C/c1ccc(N2CCOCC2)o1)c1ccc(Br)cc1	-0.2%	9.7%	?	71.8	0.0%
CCOc1ccc(NC(=O)c2oc3ccccc3c2NC(=O)Cc2cccc(C)c2)cc1	6.5%[46.1 µM]	-2.2%[46.1 µM]	.	9.6	-9.8%
